GPR151 ag = human GPR151 activation; Q8TDV0; PathHunter beta-arrestin GPR151 cells, luminescence; activation, % at 11.2 µM; actives 1% (n = 650,000); AID 1508602; in the data active = activation above about 4.9%;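 note: 0% = median of compound wells and 100% = cells with positive control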
Target sequence (Q8TDV0 whole entry, looked up): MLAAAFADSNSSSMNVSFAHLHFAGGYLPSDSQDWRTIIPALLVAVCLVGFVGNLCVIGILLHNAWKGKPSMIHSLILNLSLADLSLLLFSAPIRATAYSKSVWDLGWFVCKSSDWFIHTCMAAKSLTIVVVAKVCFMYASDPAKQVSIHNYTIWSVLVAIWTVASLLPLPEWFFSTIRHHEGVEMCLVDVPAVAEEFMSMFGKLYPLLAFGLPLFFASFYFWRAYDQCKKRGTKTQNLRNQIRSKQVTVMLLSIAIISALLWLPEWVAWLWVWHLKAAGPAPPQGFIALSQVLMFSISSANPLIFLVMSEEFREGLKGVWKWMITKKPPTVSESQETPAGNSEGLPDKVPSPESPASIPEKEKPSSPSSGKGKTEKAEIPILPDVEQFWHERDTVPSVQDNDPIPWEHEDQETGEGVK
MITF primary = inhibitors of human MITF | O75030 | AlphaScreen MITF homodimerization, bead proximity signal | inhibition, % at 2.6 µM | actives 0.91% (n = 650,000); in the data active = inhibition above about 50%;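 note: 0% = vehicle wells with protein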
TEAD-YAP inh = TEAD-YAP interaction inhibition; HEK-TIYL cells, TEAD-Gal4/YAP UAS-luciferase luminescence; inhibition, % at 9.12 µM; actives 1.4% (n = 640,000); in the data active = inhibition above about 32%;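 note: 0% = median of test compound wells and 100% = reference inhibitor wells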
FBW7 activator = activators of human E3 ligase FBW7; normalized activity (activation), % at 26.1 µM; AID 1259310; AlphaScreen FBW7–phospho-cyclin E peptide binding, activator screen; Q969H0; actives 0.13% (n = 650,000); in the data active = normalized activity above about 1.9%;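 note: purified mutant Fbw7 with reduced substrate affinity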
MITF confirm = human MITF inhibition, confirmation. shares compounds with MITF primary. AlphaScreen MITF homodimerization, biotin/His-MITF beads. inhibition, % at 2.6 µM. actives 16% (n = 4,700);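 active = inhibition above a cutoff derived from the DMSO control wells, cut at about 28% in these data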;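 note: 0% = MITF dimer wells with DMSO only; inhibitors lower the bead chemiluminescence by keeping MITF from dimerizing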
AS interf ctr = optically interferes with AlphaScreen signal. actives 7.6% (n = 4,700). shares compounds with MITF primary. inhibition, % at 2.6 µM. LysRS AlphaScreen counterscreen, signal interference, triplicate. AID 1259376;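 active = inhibition above a cutoff derived from the DMSO control wells, cut at about 30% in these data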
Active calls of the source: *; / = no result given. Compounds with a hit are over-represented: about 3.4% of the library has one in this group of screens.

SMILES | GPR151 ag | MITF primary | TEAD-YAP inh | FBW7 activator | MITF confirm | AS interf ctr
CCOC(=O)c1sc2nc(SCC(=O)NC3CCCCC3)n(Cc3ccccc3OC)c(=O)c2c1C | 0.2 | 4.5 | -3.9 | 0.5 | / | /
Cc1ccc(Br)c(NS(=O)(=O)c2cccc(C(=O)O)c2)c1 | 0.3 | 8.9 | 3.3 | 0.6 | / | /
O=C(NCCO)C(=O)NCC1OCCCN1S(=O)(=O)c1ccc(Cl)cc1 (stereo not given) | 0.9 | -0.8 | -1.7 | -0.2 | / | /
c1ccc(CCc2nnc3n2CCN(Cc2cccn2-c2nccs2)CC3)cc1 | -1.3 | -0.9 | -1.4 | 0.6 | / | /
O=C(CCC1CCCC1)N1CCN(C(=O)c2cccc(F)c2)CC1 | -0.8 | -12.3 | -10.0 | 0.1 | / | /
COC(=O)C(C#N)C1CC(C)(C)NC(C)(C)C1 (stereo not given) | -1.1 | 20.7 | 7.3 | -0.2 | / | /
COc1ccc(CN2CCN(Cc3ccccc3C(F)(F)F)CC2)c(OC)c1 | -0.1 | 77.6* | 7.1 | 0.5 | 16.3 | 14.1
CC(=O)Oc1cccc(C(=O)Nc2ccccc2Sc2ncnc3sc4c(c23)CCCC4)c1 | -0.3 | 8.0 | 13.4 | 0.0 | / | /
CC(=O)Nc1ccc(NC(=O)COc2ccc(Cl)c(C)c2)cc1 | -1.1 | -16.0 | -9.7 | -0.1 | / | /
Cn1cccc1CN1CCN(C(=O)c2ccc(F)cc2)CC1 | -0.3 | 53.4* | 3.6 | -0.1 | 10.8 | 18.4
COc1ccc(OC)c(CN2CCN(C(=O)CCC3CCCC3)CC2)c1 | 1.7 | 52.2* | -10.2 | -0.1 | -3.8 | -6.1
COc1cccc(CN2CCN(Cc3cc(OC)cc(OC)c3)CC2)c1 | -0.2 | 80.0* | 6.4 | -0.2 | 16.9 | 20.3
Cc1oc2cc(OCC(=O)O)ccc2c(=O)c1-c1ccc(Br)cc1 | 0.7 | -3.3 | -1.7 | -0.1 | / | /
CCCCCC(C)(C)NC(=O)CN1CCOCC1 | -0.1 | 51.1* | -1.6 | 0.0 | 11.1 | 7.7
COc1cccc(CN2CCN(C(=O)c3cccc4ccccc34)CC2)c1OC | -2.0 | 53.7* | -3.5 | 0.3 | 9.6 | -11.6
O=[N+]([O-])c1ccccc1CN1CCN(CCOCCO)CC1 | 0.0 | 61.8* | -1.1 | -0.1 | 19.1 | 0.7
c1ccc(CSc2ccc(-c3ccccn3)nn2)nc1 | -1.5 | 86.4* | -10.4 | -1.9 | 96.3* | 100.3*
O=C(CCNC(=O)c1ccccc1)NN=C1CCCCC1 | 0.1 | -6.8 | -8.1 | 0.2 | / | /
O=C(c1cccnc1)N1CCN(Cc2cccc(Br)c2)CC1 | 3.3 | 65.1* | 1.3 | -0.2 | 4.5 | 15.0
CN(Cc1nc(N(C)C)c2ccccc2n1)CC1COCCO1 (stereo not given) | 2.3 | -11.2 | 3.3 | 0.0 | / | /
COc1cccc(COC(=O)Nc2cc(F)c(-c3cn[nH]c3)cc2OCCN(C)C)c1 | -0.3 | 80.5* | -5.3 | 1.3 | 46.6* | 4.9
O=C(NNC(=S)Nc1ccccc1)C(=O)NNC(=S)Nc1ccccc1 | -0.3 | 78.6* | -3.8 | -1.0 | 58.2* | -21.6
Nc1nonc1C(=O)N/N=C/c1cccc2ccccc12 | -3.5 | -6.5 | -6.2 | -0.1 | / | /
CCN(CC)S(=O)(=O)c1ccc(C(=O)Nc2nc(-c3ccc(C)cc3C)cs2)cc1 | -2.0 | -1.9 | 6.8 | 0.2 | / | /
COc1ccc(Br)cc1C(=O)N/N=C/c1ccccc1F | -0.7 | 66.8* | -1.6 | 0.2 | 7.0 | 7.0
SMILES | GPR151 ag | MITF primary | TEAD-YAP inh | FBW7 activator | MITF confirm | AS interf ctr
O=C(c1cccnc1)N1CCN(Cc2cccc(Cl)c2)CC1 | 2.1 | 64.9* | -3.0 | 0.0 | -5.9 | 9.3
Cc1ccc(S(=O)(=O)N2CCN(CCC#N)CC2)cc1 | 3.2 | 62.4* | 4.9 | 0.1 | -5.1 | 1.6
O=[N+]([O-])c1ccc(O)c2ncccc12 | 0.0 | 72.9* | 6.5 | -0.3 | 83.4* | 100.6*
COCCNCCOCCOc1c(OC)cccc1OC | -0.8 | 2.8 | -1.2 | 0.6 | / | /
Cc1ccc2nsnc2c1S(=O)(=O)Nc1ccc(C(=O)O)cc1 | -0.6 | 7.7 | -7.9 | 0.1 | / | /
C=CCc1cc(C)ccc1OCCNCCOC | -0.3 | 53.3* | 3.9 | 0.3 | -1.0 | -4.4
CN(C)[C@@H]1CCN(Cc2cccc(Cl)c2)C[C@@H]1CCC(=O)N1CCSCC1 | -2.3 | -6.4 | -2.1 | -0.1 | / | /
O=C1NC2(CCN(C(=O)C3(c4ccc(Cl)cc4)CC3)CC2)Oc2ccccc21 | -1.2 | -10.6 | -0.7 | 0.0 | / | /
